From PubChem BioAssay (Tox21)
Results filed as inconclusive are left out. A call without a number means that no potency is given here. Unmarked numbers belong to inactive results. The source made the active and inactive calls. Calls follow the shape of the full dose curve. Peptide text beside a SMILES is read from it.
Potency is read from the fitted curve at half-maximal effect.

Test: p53 small molecule agonists, cell-based qHTS assay with human liver microsomes: qHTS cell viability counter screen (AID 1963579); also: nearly all actives have a fitted effect of over 45% in size
Conditions: p53RE-bla HCT-116 viability, ATP luminescence, 16 h, HLM; series mostly up to 66 µM
Excerpt: National Center for Advancing Translational Sciences [NCATS]
Division of Preclinical Innovation [DPI]
U.S. Environmental Protection Agency [EPA]
National Institutes of Environmental Health Sciences [NIEHS]
National Toxicology Program [NTP]
U.S. Food and Drug Administration [FDA]
p53, a tumor suppressor protein, is activated following cellular insult, including DNA damage and other cellular stresses. The activation of p53 regulates cell fate by inducing DNA repair, cell cycle arrest, apoptosis, or cellular senescence. The activation of p53, therefore, is a good indicator of DNA damage and other cellular stresses. […] The activation of the reporter gene under culture conditions can be detected by fluorescence intensity. This cell line was used to screen the Tox21 10K compound library in the condition of presence of human liver microsomes and to identify agonists that activate the p53 signaling pathway after in vitro metabolic activation (Ooka et al., Archive of Toxicology 96:1975-1987, 2022).
Tox21 Assay Protocol Summary:
The p53RE-bla cells were dispensed at 4,000cells/3ul/well in 1536-well black-clear bottom plates. After the assay plates were incubated at 37 C, 5% CO2 incubator for 5 hours, 23 nL of compounds dissolved in DMSO, positive controls or DMSO only was transferred to the assay plate. Following compound addition, 3 uL of human liver microsomes (XenoTech, Kansas City, KS) at final concentration of 0.5 mg/mL and 1uL of B-Nicotinamide adenine dinucleotide 2'-phosphate (NADPH) at final concentration of 0.5 mg/mL were transferred to the assay plate. The plates were incubated at 37 C for 16 hours. 1 uL of LiveBLAzer detection mixture was added to each well and the plates were incubated at room temperature in the dark for 2 h. Fluorescence intensity at 460 and 530 nm emission and 405 nm excitation were measured by an Envision plate reader. For cell viability readout that measures cytotoxicity, 4 ul/well of CellTiter-Glo reagent was added into the assay plates using a Flying Reagent Dispenser. After 30 min incubation at room temperature, the luminescence intensity in the plates was measured using a ViewLux plate reader.
With CCC(Cc1ccccc1)(C(=O)c1ccc(N2CCOCC2)cc1)N(C)C (stereo not given) the Potency was “inactive”.
With O=C(OCCCCCCOC(=O)c1ccccc1)c1ccccc1 the Potency was “inactive”.
For C=CCOc1c(Br)cc(Br)cc1Br, the Potency was “inactive”.
With CC(=O)N[C@@H](CO)C(=O)N[C@@H](CC(=O)O)C(=O)N[C@@H](CCCCN)C(=O)N1CCC[C@H]1C(=O)O (Ac-SDKP-OH) the Potency was “inactive”.
In the case of Cc1cc(SC2=C(O)C[C@@](CCc3ccc(N)cc3)(C(C)C)OC2=O)c(C(C)(C)C)cc1CO, the Potency was “inactive”.
For CCCCS, the Potency was “inactive”.
For Cc1ccc2c(Cl)cc(Cl)c(O)c2n1, the Potency was “inactive”.
With CCCCCCCC/C=C\CCCCCCCCN the Potency was “inactive”.
For O=[N+]([O-])c1cccc(I)c1, the Potency was “inactive”.
In the case of CSSc1ccoc1C, the Potency was “inactive”.
NCC[C@H](O)C(=O)N[C@@H]1C[C@H](N)[C@@H](O[C@H]2O[C@H](CN)[C@@H](O)[C@H](O)[C@H]2O)[C@H](O)[C@H]1O[C@H]1O[C@H](CO)[C@@H](O)[C@H](N)[C@H]1O showed an activity change, negative = cytotoxicity of 4.34% [at 0.249 µM].
With O=C1OC(=O)C2C3C=CC(C3)C12 (stereo not given) the Potency was “inactive”.
With C#CCOC(=O)[C@@H](C)Oc1ccc(Oc2ncc(Cl)cc2F)cc1 the Potency was “inactive”.
With CC(C(O)c1ccc(O)cc1)N1CCC(Cc2ccccc2)CC1 (stereo not given) the Potency was “inactive”.
With COc1cc(OC)nc(NC(=O)NS(=O)(=O)Nc2ccccc2C(=O)N(C)C)n1 the Potency was “inactive”.
For CC1(C)CC(OC(=O)CCCCCCCCC(=O)OC2CC(C)(C)NC(C)(C)C2)CC(C)(C)N1, the Potency was 0.884 µM (active).
For CC(C)(Sc1cc(C(C)(C)C)c(O)c(C(C)(C)C)c1)Sc1cc(C(C)(C)C)c(O)c(C(C)(C)C)c1, the Potency was “inactive”.
In the case of CCOc1cc(OCC)c(C(C)=O)cc1OCC, the Potency was “inactive”.
With CCC(C(=O)O)c1ccc(N2Cc3ccccc3C2=O)cc1 (stereo not given) the Potency was “inactive”.
With Nc1c(CC(=O)O)cccc1C(=O)c1ccc(Br)cc1 the Potency was “inactive”.
For Cc1cc(CCCOc2c(C)cc(-c3noc(C(F)(F)F)n3)cc2C)on1, the Potency was “inactive”.
In the case of O=c1c(O)c(O)c1=O, the Potency was “inactive”.
For O=C(O)c1cccc(C(=O)O)c1C(=O)O, the Potency was “inactive”.
For COC(=O)C1=C(C)NC(C)=C(C(=O)OC(C)(C)CN(C)CCC(c2ccccc2)c2ccccc2)C1c1cccc([N+](=O)[O-])c1 (stereo not given), the Potency was “inactive”.
For O=C(CCCN1CCN(c2ccccn2)CC1)c1ccc(F)cc1, the Potency was “inactive”.
In the case of O=C1c2ccccc2C(=O)C1(O)O, the Potency was 36.5 µM (active).
With O=C(O)c1cccc(Cl)n1 the Potency was 40.8 µM (active).
In the case of Nc1nc(N)c(-c2ccccc2)s1, the Potency was “inactive”.
In the case of CC(C)CCCC(=O)O, the Potency was “inactive”.
With CCCCCCCCC(C)=O the Potency was “inactive”.
In the case of C[Si]1(C)N[Si](C)(C)N[Si](C)(C)N1, the Potency was “inactive”.
For CCCCCCCCCC#N, the Potency was 11.4 µM (active).
With COC(=O)C1=C(C)NC(C)=C(C(=O)OCCN2CCN(C(c3ccccc3)c3ccccc3)CC2)C1c1cccc([N+](=O)[O-])c1 (stereo not given) the Potency was “inactive”.
In the case of C=CC(=O)OCCOC(=O)CCC(=O)O, the Potency was “inactive”.
In the case of Nc1c(Cl)cc(Cl)cc1Cl, the Potency was “inactive”.
In the case of CCC1(CO)COCOC1, the Potency was “inactive”.
For Nc1ccc2cc(S(=O)(=O)O)ccc2c1, the Potency was “inactive”.
For CN1C[C@H](C(=O)N[C@]2(C)O[C@@]3(O)[C@@H]4CCCN4C(=O)[C@H](Cc4ccccc4)N3C2=O)C[C@@H]2c3cccc4[nH]cc(c34)C[C@H]21, the Potency was “inactive”.
For CCN(C(=O)c1cc(C)cc(OC[C@H](C)Nc2ccncc2)c1)C(C)C, the Potency was “inactive”.
In the case of O=C1CCCCO1, the Potency was “inactive”.
